Data: PubChem BioAssay (NCI)
This is part of a sample that, as a whole, favours compounds with a hit. Of some 83,000 tested, about 20% had one in any assay.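 Step 1: grow cells in 96-well plates. Step 2: add test compound at a single concentration. Step 3: incubate 48 h. Step 4: record percent growth.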 A number with no mark means an inactive call. The source made the active and inactive calls. Rule for the calls: active = growth percent below 10; inactive = the rest.

What was measured:
Test in all cases: NCI-60 one-dose screen, 48 h (100 = growth as untreated, 0 = no growth, -100 = all killed)
Conditions in all cases: 10 µM unless noted
SR leukemia = test system: SR leukemia
RPMI-8226 leukemia = test system: RPMI-8226 leukemia
OVCAR-8 ovarian = test system: OVCAR-8 ovarian
OVCAR-5 ovarian = test system: OVCAR-5 ovarian
OVCAR-4 ovarian = test system: OVCAR-4 ovarian
SK-OV-3 ovarian = test system: SK-OV-3 ovarian
IGROV1 ovarian = test system: IGROV1 ovarian
OVCAR-3 ovarian = test system: OVCAR-3 ovarian
HS 578T breast = test system: HS 578T breast
NCI/ADR-RES ovarian = test system: NCI/ADR-RES ovarian
T-47D breast = test system: T-47D breast
BT-549 breast = test system: BT-549 breast
MDA-MB-435 melanoma = test system: MDA-MB-435 melanoma
SW-620 colon = test system: SW-620 colon
MCF7 breast = test system: MCF7 breast
HCT-116 colon = test system: HCT-116 colon
HCC-2998 colon = test system: HCC-2998 colon
KM12 colon = test system: KM12 colon

Row | SMILES | growth (SR leukemia) | growth (RPMI-8226 leukemia) | growth (OVCAR-8 ovarian) | growth (OVCAR-5 ovarian) | growth (OVCAR-4 ovarian) | growth (SK-OV-3 ovarian) | growth (IGROV1 ovarian) | growth (OVCAR-3 ovarian) | growth (HS 578T breast) | growth (NCI/ADR-RES ovarian) | growth (T-47D breast) | growth (BT-549 breast) | growth (MDA-MB-435 melanoma) | growth (SW-620 colon) | growth (MCF7 breast) | growth (HCT-116 colon) | growth (HCC-2998 colon) | growth (KM12 colon)
1 | CCOC(=O)c1c(NC(=O)c2cccc(C(F)(F)F)c2)sc2c(CN3CCN(C)CC3)c(O)ccc12 | 23.5% | -28.8% (active) | -35.2% (active) | -77.9% (active) | 26.8% | 97.3% | -86.1% (active) | 65.6% | 76.3% | -38.2% (active) | 21% | 102% | -81.5% (active) | -66.4% (active) | -85.4% (active) | -82.6% (active) | -36.6% (active) | -75.2% (active)
2 | COc1ccc(CN2C(=O)/C(=C/c3nc(CO)cs3)SC2=S)cc1 | 33.8% | 18.5% | 96.7% | 107% | 107% | 109% | 89.9% | 80.8% | 101% | 97.8% | 53% | 99.9% | 89.7% | 77.8% | 12% | 75% | 109% | 9.43% (active)
3 | O=C(COc1ccc(C2SCC(=O)N2c2ccc(F)cc2)cc1)c1ccccc1 (stereo not drawn) | 65.1% | 87.4% | 94.4% | 107% | 110% | 112% | 86.2% | 114% | 96.7% | 94.2% | 89.8% | 93.4% | 103% | 116% | 81.7% | 94.3% | 106% | 92.4%
4 | O=[N+]([O-])c1ccc(-c2nnc(SCc3ccc(O)c4ncccc34)o2)cc1 | 45% | 15% | 22% | 49% | 17.3% | 11.1% | 31.7% | 8.31% (active) | 2.14% (active) | 25.3% | 9.66% (active) | 27.4% | 19% | 20.5% | 6.95% (active) | 12.7% | 28% | 13.8%
5 | COc1ccc(Cn2cc3c(c2-c2cc(OC)c(OC)c(OC)c2)CCCc2cnoc2-3)cc1N | 18% | 19.9% | 47.3% | 38.2% | 80.9% | 65.6% | 35.2% | 7.33% (active) | 13% | 15.5% | 51.5% | 68.2% | -45.3% (active) | 29.6% | 15.2% | 24.1% | 49% | 26.1%
6 | CCCCCCCCCC[C@@H](C)[C@@H]1CC(=O)N[C@H]([C@@H](C)O)C(=O)N[C@@H](C)C(=O)N[C@H](C)C(=O)N[C@@H](CCC(N)=O)C(=O)N[C@H](Cc2ccc(O)cc2)C(=O)N[C@@H](C(C)CC)C(=O)O1 (stereo partly drawn) | 75% | 35.1% | 51.8% | 92.2% | 30.9% | 66.5% | 76.2% | 48.4% | 89% | 93.6% | 28% | 72.1% | 75.3% | 81.9% | 38.9% | 64.6% | 68.3% | 81.4%
7 | CC(=O)C1=NN(c2ccc(Cl)cc2)C(=O)CN1C | 102% | 115% | 102% | 95% | 114% | 113% | 103% | 123% | 107% | 105% | 96.6% | 96.6% | 103% | 106% | 96.1% | 99.8% | 104% | 102%
8 | CN(C)CCn1c2ccc(N)cc2c2nc3ccccc3nc21 | 33.3% | 24.6% | 35.7% | 41% | 53.5% | 37.4% | 23.2% | 37% | 76.2% | 28.1% | 36.4% | 85.5% | 38.4% | 17.1% | 9.61% (active) | 11.3% | 45.9% | 38.5%
9 | Cn1ccnc1C(=O)/C=C/c1ccc(C(=O)Nc2ccc(NC(=O)CCNC(=O)c3csc(Br)n3)cc2)cc1 | 12.5% | 14.5% | 63.9% | 78.8% | 64.1% | 100% | 41.7% | 15.5% | 95.5% | 60.9% | 58.9% | 65.4% | 44.2% | 14.1% | 17.7% | 20.5% | 106% | 33.3%
10 | CCN1C(=O)N(CC)C2SC(N/N=C/c3ccc(OC)cc3)=NC21 (stereo not drawn) | 19.3% | 17.6% | 26% | 36.8% | 69.1% | 62.4% | 23.2% | -13.1% (active) | 31.9% | 2.95% (active) | 80.9% | 18.9% | 0.665% (active) | 20.2% | 15.2% | 6.83% (active) | 13.5% | 13.9%
11 | NC(=O)C(=Cc1ccc(Cl)cc1)C(N)=O | 53.3% | 41.9% | 65.6% | 78.2% | 62.3% | 117% | 59.1% | 52% | 89.7% | 57.1% | 45.2% | 58.1% | 69.6% | 52.2% | 34.4% | 52.2% | 85.7% | 85.2%
12 | CC1(C)CC[C@]2(C(=O)O)CC[C@]3(C)C(=CCC4[C@@]5(C)C[C@@H](O)[C@@H]6OC(c7cccc([N+](=O)[O-])c7)OC[C@@]6(C)C5CC[C@]43C)C2C1 (stereo partly drawn) | 72.7% | 56% | 58.7% | 97.2% | 83.2% | 105% | 74.4% | 81.9% | 94.1% | 39.7% | 93.1% | 77.3% | 85.5% | 73.7% | 74.4% | 49.5% | 42% | 46.1%
13 | O=C(Nc1cccc(Cl)c1)Nc1nc2ccc([N+](=O)[O-])cc2s1 | 2.1% (active) | 3.45% (active) | 7.34% (active) | 26.5% | 4.33% (active) | -1.18% (active) | 14.8% | 9.51% (active) | -5.35% (active) | 2.96% (active) | -11.7% (active) | -28.7% (active) | -8.69% (active) | 3.71% (active) | 4.68% (active) | 0.143% (active) | 5.59% (active) | 0.174% (active)
14 | Cc1nn(-c2ccccc2)cc1/C=N/Nc1nc(Nc2ccccc2)nc(Nc2ccc(S(N)(=O)=O)cc2)n1 | 33.6% | -23.1% (active) | 18.2% | -13.2% (active) | 14.9% | 50.5% | 13.1% | -31.1% (active) | 13.8% | 76.4% | 18.9% | 21.5% | -31.8% (active) | -14.3% (active) | -69.9% (active) | -40.9% (active) | -17.2% (active) | 9.04% (active)
15 | COc1ccc(/C=N/Nc2nc(N/N=C/c3ccc(OC)cc3O)nc(N3CCOCC3)n2)c(O)c1 | 27.4% | 41.7% | 69.1% | 68.1% | 63.1% | 89.1% | 51.1% | 19.1% | 77.7% | 23.1% | 42.4% | 90.3% | 81% | 36.3% | 51.7% | 34.4% | 81.1% | 51.4%
16 | CN(c1ccc(F)cc1)S(=O)(=O)c1ccc(-c2cnc(C3CC3)o2)cc1 | 20.1% | 14.1% | 38.8% | 49.5% | 70.4% | 72.1% | 27.5% | 6.57% (active) | 37.4% | 9.11% (active) | 54.1% | 46.2% | -26.2% (active) | 32.9% | 23.7% | 18.7% | 22.3% | 18.5%
